The values that follow come from PubChem BioAssay AID540276 (National Center for Advancing Translational Sciences (NCATS), 2011).

Screen size: about 300,000 compounds; about 5,400 (1.8%) were called active. Another 28% or so got no clear call; they are omitted. What follows is part of a selection rich in actives, with near analogues and random picks from the rest. Unmarked numbers belong to inactive results. The call rests on the fitted dose curve; tested in HEK293 cells.
On the % scale 0 is the no-effect control and ±100 the full control effect; potency means the concentration at half of the fitted maximal effect.

This experiment in a line: qHTS for inhibitors of binding or entry into cells for Marburg Virus. As to conditions: Marburg virus pseudotyped entry inhibition, cell reporter; series mostly up to 37.8 µM; activity change, negative = inhibition: at the top concentration. (In general: qHTS replaces the single test concentration by a dilution series.)
Take `Cc1ccc2nc3n(c(=O)c2c1)CCC3`: the “activity change, negative = inhibition” value is -3.59%.
For the compound `COc1ccc(/C=C/c2noc(-c3ccccc3OC(C)=O)n2)cc1`, the Potency is 11.2 µM (active).
Turning to `Cc1ccccc1NC(=S)N(CCCN1CCOCC1)Cc1cccs1`, the “activity change, negative = inhibition” value was 18.9%.
On the same count and under the same terms, the figure for `CCCCn1c(N)c(N(CCC(C)C)C(=O)CC2OC(=O)c3ccccc32)c(=O)[nH]c1=O` (stereo not drawn) is 18%; for `Cc1ccc2c(c1)N(CC(=O)NCC1CCCO1)C(=O)CO2` (stereo not drawn) it is 1.4% [at 46.1 µM]; for `O=C(CSc1nc2ccccc2c(=O)n1CCCO)N1CCc2ccccc21` it is -0.197%.
The same measure, in the same setting: the figure for `Cc1cc(C)c(C)c(S(=O)(=O)Nc2cccnc2)c1C` is -4.45% [at 46.1 µM]; for `C=CCn1c(=O)n(C)c2c(=O)n(C)c(=O)n(C)c21` it is 5.71% [at 46.1 µM]; for `Cc1ncc(CC(=O)n2cc(C(=O)c3cc(Cl)ccc3O)cn2)s1` it is 9.14%.
Still for that read-out and setting: the figure for `COCCn1nnnc1C(c1cc2ccc(OC)cc2[nH]c1=O)N1CCc2ccccc2C1` (stereo not drawn) is -18.3%.
Regarding `Cc1ccc(NC(=O)CSCC(=O)Nc2sccc2C#N)cc1`, the “activity change, negative = inhibition” value was 3.12%.
With `C#CCOc1ccc(/C=C2/C(=O)NN(c3ccccc3)C2=O)cc1OC`, the “activity change, negative = inhibition” value was -1.37%.
Same read-out and setting: the figure for `Cc1ccc2[nH]cc(CCNC(=O)c3ccc([N+](=O)[O-])cc3)c2c1` is 3.86%; for `CCCc1ccc(-c2csc(NC(=O)Cc3cccs3)n2)cc1` it is -11.2%.
The same measure, in the same setting: the same measure for `Cc1noc(C)c1COC(=O)c1cc2ccccc2cc1O`: 4.37%.
As for `CC(=O)CSc1nc(CCc2ccccc2)c(C#N)c(=O)[nH]1`, the Potency result is “inactive”.
As to `COC(=O)N(C)C1=C(C(=O)N2CCOCC2)CCCC1`, the “activity change, negative = inhibition” value is -9.8%.
On to `c1ccc2cc3c(NCCN4CCOCC4)ccnc3cc2c1`, for which the Potency is 3.66 µM (active).
Consider `CCc1nnc(NC(=O)C2CCN(C(=O)c3ccccc3C)CC2)s1`, for which the “activity change, negative = inhibition” value was 4.28%.
Still for that read-out and setting: the same measure for `CC(=O)Nc1cccc(NC(=O)c2c(-c3ccccc3)noc2C)c1`: -18%; for `COc1ccc(CNC(=O)C2CCN(C(=O)c3ccco3)CC2)cc1`: -12.6% [at 46.1 µM].
As for `CC1CCCCC1NC(=O)COc1ccc(C#N)cc1` (stereo not drawn), the “activity change, negative = inhibition” value was -11.3%.
For the compound `O=C(COc1ccc([N+](=O)[O-])cc1Cl)Nc1ccc2[nH]c(=O)[nH]c2c1`, the “activity change, negative = inhibition” value was -2.16% [at 46.1 µM].
The same measure, in the same setting: the same measure for `CCOc1ccc(C(=O)Nc2c3c(nn2-c2ccccc2)CS(=O)(=O)C3)cc1`: -5.01%; for `COc1ccc(CNC(=O)COC(=O)C2=Cc3ccccc3OC2)cc1`: -0.272% [at 46.1 µM].
The same measure, in the same setting: the same measure for `Cc1cc(S(=O)(=O)Nc2ccc(C(=O)NCC(c3ccco3)N3CCCC3)cc2)ccc1F` (stereo not drawn): -28% [at 46.1 µM].
As to `COc1ccccc1CNC(=O)c1ccc(N(C)S(=O)(=O)c2ccc(C)cc2)cc1`, the “activity change, negative = inhibition” value is 0.594%.
Same read-out and setting: the figure for `Cc1ccc(NC(=S)NCCc2ccc(Cl)cc2)c(C)c1` is -20.5%; for `Cc1cc(C)cc(NC(=O)CCN2C(=O)c3ccccc3C2=O)c1` it is -3.01% [at 46.1 µM]; for `CC[C@]12c3[nH]c4ccc(Cl)cc4c3CCN1C(=O)[C@@H](CC(=O)NCCCOC)C[C@@H]2C(=O)N1CCN(C(=O)c2ccco2)CC1` it is -1.78%.
Regarding `CC(C)CC1C(=O)N(Cc2cn(Cc3ccco3)nn2)CCS(=O)(=O)N1Cc1ccc(-c2ccc(Cl)c(Cl)c2)cc1` (stereo not drawn), the Potency was 25 µM (active).
Turning to `Cc1cc(Br)ccc1NC(=O)c1cnc(N2CCN(c3ccccn3)CC2)c2ccccc12`, the Potency is 9.2 µM (active).
In the case of `CC(=O)c1cccc(NC(=O)Nc2ccc(C)cc2)c1`, the “activity change, negative = inhibition” value is -2.02%.
As for `CC(=O)c1c(C)[nH]c(C(=O)OCC(=O)Nc2cc(S(=O)(=O)N3CCCCC3)ccc2C)c1C`, the Potency was 9.2 µM (active).
Turning to `COc1ccccc1C(=O)Nc1ccc(C)c(S(=O)(=O)N2CCCCC2)c1`, the Potency was 8.91 µM (active).
As for `Cc1ccc(C(c2nnnn2C(C)(C)C)N2CCc3ccccc3C2)cc1` (stereo not drawn), the “activity change, negative = inhibition” value is -6.55%.
As to `Cc1ccc(/C=N/NC(=O)C2=NNC(c3ccccc3)(c3ccccc3)C2)c(O)c1`, the Potency was 8.91 µM (active).
On to `O=C(c1ccco1)N1CCN(C(=S)Nc2cc(F)cc(F)c2)CC1`, for which the “activity change, negative = inhibition” value was -3.01% [at 46.1 µM].
`Cc1cccc(-n2c(N)cc(=O)nc2SC(C)C(=O)NC2CCCCC2)c1` (stereo not drawn): the “activity change, negative = inhibition” value is -1.1%.
In the case of `Clc1ccc(Nc2ncnc3c2nnn3Cc2ccccc2)cc1`, the “activity change, negative = inhibition” value was 1.6% [at 46.1 µM].
Still for that read-out and setting: the same measure for `CC(=O)N1CCOc2ccc(S(=O)(=O)N3CCC(C(=O)Nc4ccccc4F)CC3)cc21`: -3.88% [at 46.1 µM]; for `COc1cccc2sc(NNC(=O)c3nc4ccccc4s3)nc12`: -10.8%; for `COc1cnn(-c2ccc([N+](=O)[O-])cc2)c(=O)c1Cl`: -1.22%.
For `Cc1ccc(Br)c(NS(=O)(=O)c2cccc(C(=O)N3CCNC(=O)C3)c2)c1`, the Potency result was “inactive”.
Consider `CCCC(CNC(=O)COC(=O)C1=NNC(=O)CC1)c1ccc(Cl)cc1Cl` (stereo not drawn), for which the “activity change, negative = inhibition” value is -8.92% [at 46.1 µM].
The same measure, in the same setting: the figure for `NC(=O)c1ccc(N2CCCC2)nc1` is -7.25% [at 46.1 µM].
Turning to `Cc1cccc2cc(CN(Cc3nnnn3Cc3ccccc3)C3CCCC3)c(=O)[nH]c12`, the Potency is 16.4 µM (active).
Turning to `CC1(C)C(C=C(Cl)Cl)C1C(=O)N(Cc1ccc(Cl)cc1)C1CCS(=O)(=O)C1` (stereo not drawn), the Potency was 12.6 µM (active).
For `Cc1c(C)c2c(c(C)c1O)CC[C@@](C)(CN1CCN(c3cc(N4CCCC4)nc(N4CCCC4)n3)CC1)O2`, the Potency is 10 µM (active).
On to `O=S(=O)(Nc1ccccc1)c1ccc(NS(=O)(=O)c2cccs2)cc1`, for which the “activity change, negative = inhibition” value was -21.5% [at 46.1 µM].
On the same count and under the same terms, the figure for `CC(C)Nc1nnc(SC(C)C(=O)N(C)C2CCCCC2)s1` (stereo not drawn) is -2.09% [at 46.1 µM].
Still for that read-out and setting: the same measure for `C=CCOc1ccc(C(=O)Nc2ccccc2C(=O)N2CCCC2)cc1`: -3.14%; for `Cc1ccc(S(=O)(=O)C(C#N)c2nc3ccccc3nc2N2CCCC2)cc1C` (stereo not drawn): -9.41%.
On the same count and under the same terms, the figure for `Cc1cccc(-c2nnc(SCC(=O)O)n2Cc2ccccc2)c1` is 11.9% [at 46.1 µM]; for `COc1cccc(NC(=O)CN(C)S(=O)(=O)c2ccc(C)cc2)c1` it is 0.928% [at 46.1 µM]; for `Cc1ccc(CS(=O)Cc2ccc(C(=O)N3CCOCC3)o2)cc1` (stereo not drawn) it is 26.3% [at 46.1 µM].
In the case of `O=C(/C=C/c1cn(-c2ccccc2)nc1-c1ccc2c(c1)OCCO2)NCCCN1CCOCC1`, the Potency is 3.55 µM (active).
In the case of `CCCCc1nc2cc(C(=O)N3CCCCC3CCO)ccc2o1` (stereo not drawn), the “activity change, negative = inhibition” value is 2.41%.
The same measure, in the same setting: the same measure for `COc1ccc(C(=O)CC(=O)c2ccc(C)cc2)c(O)c1`: 1.43% [at 46.1 µM].
Turning to `N#Cc1cccc(NC(=O)COC(=O)c2ccccc2C(=O)c2ccc(Cl)c([N+](=O)[O-])c2)c1`, the Potency was 23.1 µM (active).
Regarding `c1ccc2cc(OCCN3CCCC3)ccc2c1`, the “activity change, negative = inhibition” value was -7.89%.
On to `CC1CN(CCCOc2ccccc2-c2ccccc2)CC(C)O1` (stereo not drawn), for which the “activity change, negative = inhibition” value is -9.52% [at 46.1 µM].
On the same count and under the same terms, the same measure for `COCC(=O)Nc1ccc(Br)cc1`: 37.7%; for `CN1CCN(C(=O)C(=O)c2cn(CC(=O)N3CCCC3)c3ccccc23)CC1`: -14.1%.
As for `CCOc1ccc(CC(=O)NCCS(=O)(=O)N2CCN(c3ccccc3)CC2)cc1`, the “activity change, negative = inhibition” value is 12.2%.
Turning to `Cc1c(CN2CCC(CO)(CCOc3ccccc3)CC2)[nH]c2ccc(Cl)cc12`, the Potency is 2.82 µM (active).
In the case of `CCCCN1C2CCC1CC(OC(c1ccc(F)cc1)c1ccc(F)cc1)C2` (stereo not drawn), the Potency is 3.55 µM (active).
As to `Cc1nc(CN(C)C(=O)CC2C(=O)NCCN2Cc2ccc(F)cc2)cs1` (stereo not drawn), the “activity change, negative = inhibition” value was 0.836%.
